A selection: hits, their analogues and other compounds. The true share with any hit is near 3.4%.
Env fusion inh: HIV envelope-mediated fusion inhibition; HeLa-JRFL Env/CEM21 cell fusion, luciferase; inhibition, % at 12.3 µM; hit rate 1.1% among 360,000;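 active = mean replicate inhibition score of at least 50 and every replicate individually at or above 50; inconclusive = only one of the two criteria met; inactive = mean below 50 and not all replicates reaching 50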
esBAF inh: blocks esBAF chromatin remodeling in mouse ES cells; Bmi1-luciferase knock-in reporter, 24 h; 100% = twice the neutral-well signal; reporter increase, % at 12.5 µM; hit rate 2% among 350,000; AID 602393; in the data active = activation above about 40%; inconclusive = no clear call, values can overlap the other calls;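 also: a rise in the Bmi1 reporter signal indicates esBAF inhibition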
miR-122 sensor: miR-122 inhibition in Huh7 cells. Huh7 miR-122 Renilla luciferase sensor, 48 h; neutral wells = 0, positive control = 100. activation (reporter increase), % at 12.5 µM. hit rate 0.3% among 340,000. AID 602342;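 active = mean replicate activation score at least 90 and every replicate individually at or above 90; inconclusive = only one of the two criteria met; inactive = neither criterion met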;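 also: higher luciferase means less miR-122 activity so hits act as miR-122 inhibitors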
MITF TRPM1 HTS: increases MITF-driven TRPM1 promoter luciferase signal; hit rate 0.75% among 300,000; activation, % at 12.5 µM; SK-MEL-5 TRPM1-promoter luciferase, 24 h; % of positive control, neutral wells = 0;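 active = mean activation of at least 80% with every replicate also reaching 80%; inconclusive = mean reaches 80% but some replicate falls short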
Wnt bcat act: activates Wnt/beta-catenin signaling in a reporter cell assay; activation, % at 9.35 µM; hit rate 1.2% among 300,000; activator, plate reader; in the data active = activation above about 30%, passing the limit was not always enough; inconclusive = no clear call, values can overlap the other calls
Hits are given with their value; 0 = inactive; ? = inconclusive; - = no result given; ! = not active in a repeat; [ ] = dose if it differs, or a comment.

SMILES	Env fusion inh	esBAF inh	miR-122 sensor	MITF TRPM1 HTS	Wnt bcat act
COc1ccc(C2=NCN(c3ccc(C)cc3)C(=S)N2)cc1	-	-	0	0	-
C[C@@H]1CN([C@@H](C)CO)C(=O)c2cc(C#CC3(O)CCCC3)cnc2O[C@H]1CN(C)C(=O)Cc1ccncc1	0	0	0	-	-
CC[C@@]1(C(=O)OC)N[C@H](CN(C)C(=O)Nc2ccccc2)[C@@H]2C(=O)N(Cc3ccccc3)C(=O)[C@@H]21	60	0	-	0	0
Cc1ccc(OCc2nc(-c3ccccn3)no2)c(Br)c1	0	0	0	0	0
CO[C@@H]1CN(C)C(=O)c2cc(NC(C)=O)ccc2OC[C@H](C)N(Cc2cccnc2)C[C@H]1C	0	0	0	-	-
O=C(CSc1nnc(-c2cccc(Br)c2)o1)NCC1CCCO1 (centres undefined)	0	0	0	-	0
C[C@]1(C(=O)NCc2cc(F)cc(C(F)(F)F)c2)C=C[C@@H](Cc2ccccc2)N1C(=O)c1ccccc1	56.2	0	-	-	0
C[C@H]1CN([C@@H](C)CO)C(=O)c2cc(N(C)C)ccc2O[C@@H]1CN(C)Cc1ccc(C(=O)Nc2ccccc2N)cc1	0	0	0	-	-
O=C(c1ccc(F)cc1)c1cc2ccccc2o1	0	64	0	?	65
NC(=O)c1ccccc1NC(=O)c1ccc2ccccc2c1	0	0	0	0	0
O=C(C[C@@H]1C[C@@H]2c3cc(NC(=O)C4CCC4)ccc3O[C@@H]2[C@H](CO)O1)NC1CCCC1	0	0	0	-	-
Cn1c(CN2CCCC2)nc2cc(NC(=O)c3ccc(Cl)cc3)ccc21	0	53	0	0	0
COc1ccc(NC(=O)Nc2ccc3[nH]ccc3c2)cc1	0	-	0	-	0
Cc1noc(C)c1NC(=O)Nc1ccc2c(c1)C(=O)N([C@H](C)CO)C[C@H](C)[C@@H](CN(C)C(=O)C1CCCCC1)OCCCC[C@H](C)O2	0	0	0	-	-
CCc1cc(C=NC2CCCCC2)c(O)s1	0	51.2	0	-	-
CCn1c(-c2ccccc2)csc1=Nc1ccc(S(=O)(=O)O)cc1	0	-	-	0	0
O=C(NC1CCC1)[C@@H]1[C@@H](CO)[C@@H]2Cn3c(ccc(-c4ccc(F)cc4)c3=O)[C@@H]2N1Cc1ccccn1	0	0	-	-	-
O=[N+]([O-])c1ccccc1N/N=C\c1ccccc1F	0	63	0	0	57
Cc1ccc(S(=O)(=O)N2CCCOC2CNC(=O)C(=O)NCCC2=CCCCC2)cc1 (centres undefined)	59.8	-	-	0	0
CC(C)(C)N1C(=O)c2ccc(C(=O)Nc3ccc(O)cc3)cc2C1=O	0	?	-	-	48
CC(=O)Nc1sc(C)c(C)c1C(=O)OCCOc1ccccc1	0	55	0	0	0
CCC(=O)N[C@@H]1CC[C@@H](CC(=O)NCCN2CCCCC2)O[C@@H]1CO	0	0	0	-	-
N#Cc1c(N2CCCC2)nc(N)c2c(N)nc(N3CCCC3)cc12	-	69.1	0	0	-
O=C(NCC1CC1)c1ccc2c3n(nc2c1)-c1ccc(Cl)cc1CO3	0	44	-	0	0
COc1ccc(NC(=O)Nc2ccc3c(c2)CC(=O)N([C@@H](C)CO)C[C@H](C)[C@H](CN(C)S(=O)(=O)c2cccs2)O3)cc1	75[16.7 µM]	0	0	-	-
SMILES	Env fusion inh	esBAF inh	miR-122 sensor	MITF TRPM1 HTS	Wnt bcat act
O=C(C[C@@H]1CC[C@H]2[C@@H](COC[C@@H](O)CN2S(=O)(=O)c2cccc(Cl)c2)O1)NCCCN1CCOCC1	-	0	0	-	-
Cc1noc(C)c1NC(=O)Nc1ccc2c(c1)CC(=O)N([C@H](C)CO)C[C@H](C)[C@H](CN(C)Cc1ccccc1)O2	0	0	0	-	-
CCN(C[C@H]1N[C@@](C)(C(=O)OC)[C@H]2C(=O)N(Cc3ccccc3)C(=O)[C@@H]12)C(=O)Nc1ccc(OC)cc1	0	0	0	0	0
C[C@@H]1CCCCO[C@@H](CN(C)Cc2ccc(C(F)(F)F)cc2)[C@H](C)CN([C@H](C)CO)C(=O)c2cc(NC(=O)C3CCCCC3)ccc2O1	71[16.7 µM]	0	0	-	-
Cc1csc(NC(=O)c2ccoc2C)n1	?	41.6	0	-	-
O=C(Nc1ccc2c(c1)OCO2)N[C@@H]1CC[C@H](CCNC(=O)C2CCCC2)O[C@H]1CO	0	0	0	-	-
Cc1ccc(-c2nc(C#N)c(NCc3ccco3)o2)cc1	-	73	0	-	-
C[C@H]1CN([C@@H](C)CO)C(=O)Cc2cc(NC(=O)Nc3ccc(C(F)(F)F)cc3)ccc2O[C@H]1CN(C)S(=O)(=O)c1ccc(F)cc1	0	0	?	-	-
O=C(Nc1nc2c(s1)CCc1ccccc1-2)c1ccco1	0	62.2	98.2	-	-
COc1ccc(-c2nnc(SCC(=O)Nc3cccc(Cl)c3)o2)cc1	0	0	0	-	46
c1ccc(-c2ccc(-n3ccnc3)cc2)cc1	0	56.4	0	0	?
CCCc1ccc2oc(C(=O)N3CCC[C@H]3CO)c(C)c2c1	0	57	0	0	0
CSCCC(NS(=O)(=O)c1ccc2c(c1)oc(=O)n2C)C(=O)NC1CCC(C)CC1 (centres undefined)	60	0	-	-	0
C/C(=N\NC(=O)c1ccccn1)c1ccc(Cl)cc1	0	-	0	-	47
Clc1nc(Nc2ccccc2)nc(Nc2ccccc2)n1	0	?	0	0	49
COc1ccc(OC)c(S(=O)(=O)NC2CCCCC2)c1	-	0	0	0	0
COc1ccccc1-c1ccc2n(c1=O)C[C@@H]1[C@@H](CO)[C@H](C(=O)N[C@H](C)c3ccccc3)[C@H]2N1C	-	0	0	-	-
CCN(CC)Cc1c(O)ccc2c(=O)c(-c3ccc4c(c3)OCCO4)coc12	-	0	0	0	-
CCCOc1ccc(Br)cc1CSC(=N)N	62	-	-	0	-
Cc1ccc(N2C(=O)c3ccc(N)cc3C2=O)cc1	0	66.9	0	-	68.8
C[C@@H]1CN([C@@H](C)CO)C(=O)Cc2cc(NS(=O)(=O)c3ccc(Cl)cc3)ccc2O[C@H]1CN(C)Cc1ccc(C(=O)Nc2ccccc2N)cc1	0	0	0	-	-
Cc1sc(NC(=O)C2CCCCC2C(=O)O)c(C(N)=O)c1-c1ccc(C(C)C)cc1 (centres undefined)	-	62	0	0	-
CC(=O)Nc1ccc(-c2ccccc2)s1	-	0	0	0	-
CCN1CCN(C(c2cc3cccc(C)c3[nH]c2=O)c2nnnn2Cc2ccccc2)CC1 (centres undefined)	0	0	0	-	-
CCOc1ccc(C2=C(C=C(C#N)C#N)C(c3ccccc3)c3ccccc3O2)cc1 (centres undefined)	-	-	0	0	0
COc1ccccc1NC(=O)N1CC[C@@H]2[C@@H](CO)N(C)c3ccc(-c4cccc(F)c4)cc3[C@@H]21	-	0	0	-	-
C[C@H](CO)N1C[C@H](C)[C@@H](CN(C)S(=O)(=O)c2ccccc2)Oc2ccc(N(C)C)cc2C1=O	0	0	0	-	-

Bioassay records as filed in PubChem.
